Source: the supplement of paper PMC3545927
The other results are listed elsewhere or left out. How many sequences the whole screen found active is unknown.

Target: furin, P09958
Assay: furin cleavage Z-score vs untreated control; higher = more cleavage, active = 3.5 or more, inactive = 1 or less, 8 variable residues between constant flanks
Outline: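 To give the cleavage Z-score, log read counts were set against furin-free reactions, lowess-adjusted and scaled by median absolute deviation. These counts came from PCR adapter-tagged, sequenced DNA released when purified furin cut 8-mer peptides fused to a cDNA oligonucleotide and held on magnetic beads by their N-terminus. Digests were 0.01 ml, 1:10 enzyme:substrate, in 50 mM HEPES pH 7.5 with CaCl2 and NaCl, for 7.5, 15 or 30 min.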

Sequence of furin, P09958 (P09958 whole entry): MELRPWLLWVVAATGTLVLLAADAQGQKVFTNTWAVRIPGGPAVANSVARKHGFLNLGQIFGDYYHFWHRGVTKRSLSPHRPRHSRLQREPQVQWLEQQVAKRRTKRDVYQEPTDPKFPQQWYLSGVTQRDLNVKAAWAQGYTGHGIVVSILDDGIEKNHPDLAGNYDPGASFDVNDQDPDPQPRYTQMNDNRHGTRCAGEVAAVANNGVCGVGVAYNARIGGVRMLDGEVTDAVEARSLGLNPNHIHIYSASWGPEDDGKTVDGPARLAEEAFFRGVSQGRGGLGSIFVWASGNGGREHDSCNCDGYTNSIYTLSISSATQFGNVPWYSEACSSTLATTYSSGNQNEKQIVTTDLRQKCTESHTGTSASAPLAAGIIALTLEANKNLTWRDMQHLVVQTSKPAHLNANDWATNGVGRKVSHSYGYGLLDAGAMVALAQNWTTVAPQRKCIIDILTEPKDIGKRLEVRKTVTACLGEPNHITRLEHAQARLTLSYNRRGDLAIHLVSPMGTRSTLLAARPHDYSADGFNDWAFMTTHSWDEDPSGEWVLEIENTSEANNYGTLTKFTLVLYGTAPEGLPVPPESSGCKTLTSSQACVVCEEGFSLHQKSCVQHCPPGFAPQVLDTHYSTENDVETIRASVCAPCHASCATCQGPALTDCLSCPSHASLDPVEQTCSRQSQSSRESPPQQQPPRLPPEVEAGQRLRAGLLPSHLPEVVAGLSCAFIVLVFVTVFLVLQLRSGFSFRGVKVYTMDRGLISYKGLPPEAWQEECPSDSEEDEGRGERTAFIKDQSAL

CAVFSRDSRSAGNASASA [FS-103]
furin cleavage Z-score (7.5 min): 2.25 | furin cleavage Z-score (15 min): 0.692 (inactive) | furin cleavage Z-score (30 min): 2.36

CAGQPGLKRSAGNASASA [FS-1203]
furin cleavage Z-score (7.5 min): -1.59 (inactive) | furin cleavage Z-score (15 min): 1.19 | furin cleavage Z-score (30 min): -2.33 (inactive)

CARRRRRKESAGNASASA [FS-2298]
furin cleavage Z-score (7.5 min): 2.91 | furin cleavage Z-score (15 min): 3.94 (active) | furin cleavage Z-score (30 min): 2.81

CARRRRDSRSAGNASASA [FS-1267]
furin cleavage Z-score (7.5 min): 9.84 (active) | furin cleavage Z-score (15 min): 9.21 (active) | furin cleavage Z-score (30 min): 7.48 (active)

CANKVRAKRSAGNASASA [FS-618]
furin cleavage Z-score (7.5 min): 10.6 (active) | furin cleavage Z-score (15 min): 10.4 (active) | furin cleavage Z-score (30 min): 8.36 (active)

CARRATLKRSAGNASASA [FS-624]
furin cleavage Z-score (7.5 min): 3.99 (active) | furin cleavage Z-score (15 min): 5.42 (active) | furin cleavage Z-score (30 min): 4.76 (active)

CAKGWRLLAPAGNASASA [HC671]
furin cleavage Z-score (7.5 min): 0.0408 (inactive) | furin cleavage Z-score (15 min): 0.181 (inactive) | furin cleavage Z-score (30 min): -0.469 (inactive)

CALPINALSNAGNASASA [HC1381]
furin cleavage Z-score (7.5 min): 0.137 (inactive) | furin cleavage Z-score (15 min): -0.538 (inactive) | furin cleavage Z-score (30 min): -0.0923 (inactive)

CAFWEGVFTGAGNASASA [HC939]
furin cleavage Z-score (7.5 min): -1.63 (inactive) | furin cleavage Z-score (15 min): 0.063 (inactive) | furin cleavage Z-score (30 min): -1.49 (inactive)

CATLTCGFADAGNASASA [HC223]
furin cleavage Z-score (7.5 min): -1.51 (inactive) | furin cleavage Z-score (15 min): -0.777 (inactive) | furin cleavage Z-score (30 min): -0.721 (inactive)

CAEVVTSTIVAGNASASA [HC2224]
furin cleavage Z-score (7.5 min): 1.34 | furin cleavage Z-score (15 min): 0.923 (inactive) | furin cleavage Z-score (30 min): -0.591 (inactive)

CAIEMEECSQAGNASASA [HC1784]
furin cleavage Z-score (7.5 min): 0.115 (inactive) | furin cleavage Z-score (15 min): -0.919 (inactive) | furin cleavage Z-score (30 min): -0.409 (inactive)

CARRRRAKRSAGNASASA [FS-1481]
furin cleavage Z-score (7.5 min): 10 (active) | furin cleavage Z-score (15 min): 9.95 (active) | furin cleavage Z-score (30 min): 7.99 (active)

CAMEECCQHLAGNASASA [HC34]
furin cleavage Z-score (7.5 min): 0.752 (inactive) | furin cleavage Z-score (15 min): -0.68 (inactive) | furin cleavage Z-score (30 min): 0.844 (inactive)

CAESTRTRRAAGNASASA [FS-1522]
furin cleavage Z-score (7.5 min): 8.54 (active) | furin cleavage Z-score (15 min): 9.73 (active) | furin cleavage Z-score (30 min): 8.09 (active)

CAHPNIEEVAAGNASASA [HC840]
furin cleavage Z-score (7.5 min): 0.6 (inactive) | furin cleavage Z-score (15 min): -0.828 (inactive) | furin cleavage Z-score (30 min): 0.48 (inactive)

CAERSRVCRCAGNASASA [FS-123]
furin cleavage Z-score (7.5 min): -0.711 (inactive) | furin cleavage Z-score (15 min): 0.103 (inactive) | furin cleavage Z-score (30 min): 2.18

CAERSREMRAAGNASASA [FS-1120]
furin cleavage Z-score (7.5 min): 0.288 (inactive) | furin cleavage Z-score (15 min): 0.367 (inactive) | furin cleavage Z-score (30 min): -1.27 (inactive)

CAHPVREARAAGNASASA [FS-1211]
furin cleavage Z-score (7.5 min): 3.66 (active) | furin cleavage Z-score (15 min): 5.02 (active) | furin cleavage Z-score (30 min): 5.4 (active)

CAHYVPESDAAGNASASA [HC1127]
furin cleavage Z-score (7.5 min): -0.402 (inactive) | furin cleavage Z-score (15 min): -0.697 (inactive) | furin cleavage Z-score (30 min): -1.88 (inactive)

CAERSRKRRAAGNASASA [FS-417]
furin cleavage Z-score (7.5 min): 11.5 (active) | furin cleavage Z-score (15 min): 10.5 (active) | furin cleavage Z-score (30 min): 7.42 (active)

CAHPSRKRRAAGNASASA [FS-132]
furin cleavage Z-score (7.5 min): 11.3 (active) | furin cleavage Z-score (15 min): 11.3 (active) | furin cleavage Z-score (30 min): 8.53 (active)

CAMNTPGLPVAGNASASA [HC932]
furin cleavage Z-score (7.5 min): 0.685 (inactive) | furin cleavage Z-score (15 min): 0.0364 (inactive) | furin cleavage Z-score (30 min): -1.85 (inactive)

CAEVVTSTWGAGNASASA [HC2256]
furin cleavage Z-score (7.5 min): 0.945 (inactive) | furin cleavage Z-score (15 min): 1.37 | furin cleavage Z-score (30 min): -1.03 (inactive)

CAMQECSQHLAGNASASA [HC1702]
furin cleavage Z-score (7.5 min): 0.311 (inactive) | furin cleavage Z-score (15 min): 0.512 (inactive) | furin cleavage Z-score (30 min): -0.705 (inactive)

CAEEQKLPINAGNASASA [HC1379]
furin cleavage Z-score (7.5 min): 0.861 (inactive) | furin cleavage Z-score (15 min): -1.11 (inactive) | furin cleavage Z-score (30 min): -0.462 (inactive)

CASVPCHRPSAGNASASA [HC2317]
furin cleavage Z-score (7.5 min): 0.746 (inactive) | furin cleavage Z-score (15 min): 0.823 (inactive) | furin cleavage Z-score (30 min): 0.912 (inactive)

CAIPVRAPRSAGNASASA [FS-442]
furin cleavage Z-score (7.5 min): 5.71 (active) | furin cleavage Z-score (15 min): 3.56 (active) | furin cleavage Z-score (30 min): 4.32 (active)

CANATRAPRSAGNASASA [FS-63]
furin cleavage Z-score (7.5 min): 8.66 (active) | furin cleavage Z-score (15 min): 8.42 (active) | furin cleavage Z-score (30 min): 6.36 (active)

CAEFERAPRSAGNASASA [FS-524]
furin cleavage Z-score (7.5 min): 0.193 (inactive) | furin cleavage Z-score (15 min): 0.266 (inactive) | furin cleavage Z-score (30 min): 0.907 (inactive)

CAREFRAHRSAGNASASA [FS-487]
furin cleavage Z-score (7.5 min): 1.52 | furin cleavage Z-score (15 min): 0.689 (inactive) | furin cleavage Z-score (30 min): 1.39

CASRKRAPRSAGNASASA [FS-963]
furin cleavage Z-score (7.5 min): 10.6 (active) | furin cleavage Z-score (15 min): 8.82 (active) | furin cleavage Z-score (30 min): 9.02 (active)
